NS1 inh: influenza NS1 inhibition; Potency, µM (doses to about 46.1 µM); hit rate 0.4% among 270,000; AID 2326; calls by dose curve; note: actives are rising curves; nearly all actives have a fitted effect of over 50% in size
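Recovery from NS1-induced slow growth read by OD600 in budding yeast switched to galactose assay medium (pH 6.0, -URA) at 1:100 dilution. Compound 23 nl per well; the matching strain lacking NS1 serves as control.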
Pf growth 96h: inhibits malaria parasite growth, 96 h. Potency, µM (series often up to 28.7 µM), usual class: inhibitors. P. falciparum luciferase reporter growth, 96 h. AID 504834. hit rate 6.9% among 320,000
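Compounds incubated with erythrocytes infected by luciferase-expressing P. falciparum (2% hematocrit, 0.05% parasitemia final) for 96 hours, 37 C in 5% CO2. Growth inhibition scored as decreased luciferase luminescence.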
Cycloheximide cs: counter-screen for Shiga toxin inhibitors: cycloheximide protein synthesis inhibition; cell reporter, cycloheximide protein synthesis inhibition counterscreen; max response, %; hit rate 12% among 300,000; in the data active = max response mostly above about 13%, no sharp cut-off; inactive = mostly below about 14%; note: read at 38.3 µM for the half of the compounds with a filed dose
Shiga inhibitor: blocks Shiga toxin action in Vero cells | inhibition, % at 38.7 µM | Vero cells, Shiga toxin protein synthesis inhibition reporter | AID 2315 | hit rate 9.2% among 290,000; in the data active = inhibition mostly above about 28%, no sharp cut-off; inactive = mostly below about 43%
Pf growth 48h: inhibits P. falciparum growth in the first generation, 48 h | P. falciparum luciferase growth in erythrocytes, 48 h | Potency, µM (series often up to 28.7 µM), most hits filed as inhibitors | hit rate 5.9% among 310,000 | AID 504832
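Luciferase-expressing P. falciparum in infected erythrocytes (2% hematocrit, 0.1% parasitemia final) in RPMI 1640/0.5% Albumax were exposed to compound for 48 hours at 37 C, 5% CO2; growth read as luminescence.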
Large screens that a line does not name were inactive. Only some compounds are listed: those with a hit (about 21% of all), similar ones and a draw of the others. Unless noted, calls come from the whole dose curve; as a rule, active = well fitted inhibition curve with a large enough effect; inconclusive = small, poorly fitted or top-dose-only effect, or another doubt; inactive = no such curve, though single readings can be large or run the other way.

CN(Cc1ccccc1)S(=O)(=O)c1ccc(OCC(=O)NCc2ccncc2)cc1	Pf growth 48h 4.65µM
CCC(C)n1c(OC)nc2c1c(=O)n(C)c(=O)n2C (centres undefined)	Pf growth 96h inconclusive
CCc1cc(=O)oc2c(C)c(OCC(=O)NCCCn3ccnc3)ccc12	none
CCC(=O)Nc1cccc(NC(=O)CSc2nnnn2Cc2ccccc2)c1	NS1 inh inconclusive, Pf growth 96h 2.08µM
O=C(O)C1CCN(C(=O)COc2ccc3c(c2)oc(=O)c2ccccc23)CC1	none
NS(=O)(=O)c1ccc(CCNCC(=O)NC2CC2)cc1	none
CCOc1ccc(/C=N/NC(=O)Cc2ccccc2)cc1CN1CC2CC(C1)c1cccc(=O)n1C2 (centres undefined)	Pf growth 48h 6.6µM (no result: NS1 inh, Cycloheximide cs, Shiga inhibitor)
COC(=O)[C@@H]1C[C@@]2(O)[C@@H](O)[C@@H](O)[C@@H](O)C[C@H]2N1C/C=C/c1ccccc1	none
O=C(NCc1cccs1)c1cc2c(s1)CCCC2	Cycloheximide cs 45, Shiga inhibitor 86
C/C(=N\NC(=O)c1ccc2c(c1)OCO2)c1ccc2c(c1)OCO2	Cycloheximide cs 35, Shiga inhibitor 62 (no result: NS1 inh)
CCOc1ccccc1OCCCC(=O)N1CCN(S(=O)(=O)c2ccc(Cl)cc2)CC1	Pf growth 96h inconclusive, Pf growth 48h 13µM (no result: NS1 inh, Cycloheximide cs, Shiga inhibitor)
CC(C)CN(C(=O)COC(=O)c1ccc(Br)o1)c1c(N)n(Cc2ccccc2)c(=O)[nH]c1=O	none (no result: NS1 inh, Cycloheximide cs, Shiga inhibitor)
O=C(NCc1ccccc1)c1cc2ccc(O)cc2oc1=O	Cycloheximide cs 21.4, Shiga inhibitor 42.2
Cc1[nH]n(-c2ccccc2)c(=O)c1/C=N/c1ccccn1	none
Clc1ccccc1CN(Cc1ccco1)Cc1nnnn1C1CCCC1	Pf growth 48h 7.4µM
CO/N=C/C(C#N)=C/c1ccc(OC)cc1	Cycloheximide cs 43.4, Shiga inhibitor 60.8
C=CCN1C(=O)C(Cc2ccc(F)cc2)S/C1=N/N=C/c1ccco1 (centres undefined)	Pf growth 96h inconclusive
O=C(Nc1ccccc1)c1cc(S(=O)(=O)NCc2ccncc2)ccc1Cl	Pf growth 96h 11.7µM
Cc1ccc(Nc2nc(CSc3nnc(-c4ccncc4)n3C)cs2)cc1	Cycloheximide cs 24.7, Shiga inhibitor 53.8
CC(=Nc1ccc(C)cc1C)c1sc2ccccc2c1O	Cycloheximide cs 37, Shiga inhibitor 119
C=CCNC(=S)NS(=O)(=O)c1cccs1	none (no result: NS1 inh)
COc1ccccc1OCc1n[nH]c(=S)n1Cc1ccccc1	Pf growth 96h inconclusive, Pf growth 48h inconclusive (no result: NS1 inh)
CCC(C)NC(=O)c1cn(CC)c2ccc(S(=O)(=O)N3CCCCCC3)cc2c1=O (centres undefined)	Pf growth 96h 13µM, Pf growth 48h inconclusive
O=C(CN(C(=O)c1csnn1)c1ccc(F)cc1)NCc1ccc2c(c1)OCO2	none
CSc1nc(SCC(=O)NC(c2ccccc2)c2ccccc2)c2c3c(sc2n1)CN(C)CC3	Pf growth 96h 2.9µM, Pf growth 48h 7.4µM
COc1cc(O)c(C(CCN2CCCC2)c2cc(OC)c(OC)c(OC)c2)c(OC)c1 (centres undefined)	Pf growth 96h 2.94µM, Pf growth 48h 4.15µM
COc1ccc(Cl)cc1NC(=O)CN(C)C(=O)CCc1nc2ccccc2c(=O)[nH]1	Pf growth 96h inconclusive (no result: NS1 inh, Cycloheximide cs, Shiga inhibitor)
NS(=O)(=O)c1ccc(NC(=O)Nc2ccccc2)cc1	none
O=C(CCN1CCN(C(c2ccccc2)c2ccccc2)CC1)N/N=C/c1ccc(O)cc1O	Pf growth 96h 5.22µM, Pf growth 48h inconclusive
S=C(NCc1ccc(Cl)cc1)Nc1ccncc1	Pf growth 48h 13.1µM
CCCc1cc(C(=O)NCc2cccnc2)no1	none (no result: Pf growth 48h)
Cc1ccc(C(=O)C(OC(=O)CN2C(=O)c3ccccc3C2=O)c2ccccc2)cc1C (centres undefined)	none
COc1ccc(/C=C/C(=O)OCC(=O)Nc2ccc3c(c2)OCO3)cc1	none (no result: NS1 inh, Cycloheximide cs, Shiga inhibitor)
COc1cc(NC(=O)C2CCCCC2)c(OC)cc1NC(=O)c1ccco1	Pf growth 48h inconclusive
COc1cc(C(=O)OCC(=O)c2cc(C)n(CC3CCCO3)c2C)cc(OC)c1C (centres undefined)	Pf growth 48h inconclusive (no result: NS1 inh, Cycloheximide cs, Shiga inhibitor)
COc1c(F)c(F)c(C(=O)Nc2ccc(N3CCN(Cc4ccccc4)CC3)cc2)c(F)c1F	Pf growth 48h inconclusive (no result: Pf growth 96h)
Cc1ccccc1-n1ncc2c(SCC(=O)NC3CCCC3)ncnc21	Pf growth 96h inconclusive, Shiga inhibitor 70.5, Pf growth 48h inconclusive
Cc1ccc2[nH]c(=O)c3cc(C(=O)N(CCCOC(C)C)Cc4ccco4)sc3c2c1	Pf growth 96h 5.9µM (no result: Pf growth 48h)
CCCCCCC[N+](CC)(CC)CCCCc1ccc(Cl)cc1	Pf growth 96h 0.465µM, Pf growth 48h 0.465µM (no result: NS1 inh, Cycloheximide cs, Shiga inhibitor)
O=C(O)c1ccc2c(c1)C(=O)N([C@H](Cc1ccc3ccccc3c1)C(=O)O)C2=O	none (no result: NS1 inh)
O=C(Nc1nnc(-c2ccco2)s1)C1CCCCC1	Pf growth 96h inconclusive, Cycloheximide cs 42, Shiga inhibitor 71
O=[N+]([O-])c1cc(-c2nc3nc4ccccc4nc3n2CCc2ccccc2)cc([N+](=O)[O-])c1	Pf growth 96h inconclusive, Pf growth 48h inconclusive
CCc1ccc(CNC(=O)c2ccc(NC(=O)C3=CSCCO3)cc2)cc1	Pf growth 96h inconclusive, Cycloheximide cs 33, Shiga inhibitor 21
CCCCNC(=O)c1c[nH]c2ccc(S(=O)(=O)N3CCOCC3)cc2c1=O	Pf growth 48h inconclusive (no result: NS1 inh)
Brc1ccc(-c2nnc(-c3cccc(Br)c3)o2)cc1	NS1 inh inconclusive, Pf growth 96h inconclusive, Pf growth 48h inconclusive
CCOc1ccc2[nH]c(=O)c(CN(Cc3cccs3)Cc3nnnn3C(C)(C)C)cc2c1	Pf growth 48h 12µM
CCc1cc(Cn2nc(-c3ccccc3)cc2C(=O)NCCOC)on1	Pf growth 48h inconclusive (no result: NS1 inh, Cycloheximide cs, Shiga inhibitor)
Cc1ccc(NC(=O)Nc2ccccc2)cc1[N+](=O)[O-]	Pf growth 96h inconclusive, Cycloheximide cs 52, Shiga inhibitor 146
C=CCn1c(SCCN2CCCC2)nc2c([nH]c3ccccc32)c1=O	none (no result: NS1 inh)
Cc1n[nH]c(C)c1S(=O)(=O)N1CCc2ccccc2C1	Pf growth 96h 10µM
CCn1c(SCC(=O)N2CCCCCC2)nc2c([nH]c3ccccc32)c1=O	Pf growth 96h inconclusive
CCOc1ccccc1NC(=O)C(=O)/C=C(\O)c1cc(OC)ccc1OC	none (no result: Pf growth 48h)
Cc1nn(-c2ccccc2)c(N2CCCC2)c1/C=N/NC(=O)C1CC1	Pf growth 96h 11.7µM, Pf growth 48h 10.4µM
Cc1cc(-c2nnco2)c(C)n1-c1ccccc1	Pf growth 96h inconclusive, Cycloheximide cs 37
S=C(Nc1ccccc1)Nc1cc(Cl)ccc1Oc1ccccc1	NS1 inh inconclusive
Cc1[nH]c2ccccc2c1CCNC(=O)c1c(N)no[n+]1[O-]	none (no result: NS1 inh)
CNC[C@H](NC[C@@H](NCCCc1ccccc1)c1ccccc1)[C@H](C)O	Pf growth 96h inconclusive, Pf growth 48h inconclusive
COc1cc(C#N)ccc1OCC(=O)NCCC1=CCCCC1	none (no result: NS1 inh, Cycloheximide cs, Shiga inhibitor)
Cc1csc2ncnc(NC3CCN(Cc4ccccc4)CC3)c12	Pf growth 96h inconclusive, Pf growth 48h inconclusive
CCCCC/C=N/NC(=O)c1[nH]c2ccc([N+](=O)[O-])cc2c1C	Pf growth 96h 10µM, Pf growth 48h inconclusive

Screening results: PubChem, National Center for Advancing Translational Sciences (NCATS)
